Data reported in PubChem BioAssay (NCI).
This is part of a sample that, as a whole, favours compounds with a hit. Of some 83,000 tested, about 20% had one in any assay.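 Cells were grown in 96-well plates and exposed to the test compound at a single concentration for 48 hours; results are reported as percent growth, with values below 10 considered active.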 Activity calls are given as the source filed them.

Experiments:
Test in all cases: NCI-60 one-dose screen, 48 h (100 = growth as untreated, 0 = no growth, -100 = all killed)
Details in all cases: 10 µM unless noted
SK-MEL-2 melanoma = tested on: SK-MEL-2 melanoma
EKVX NSCLC = tested on: EKVX NSCLC
SN12C renal = tested on: SN12C renal
UO-31 renal = tested on: UO-31 renal
TK-10 renal = tested on: TK-10 renal
ACHN renal = tested on: ACHN renal
CAKI-1 renal = tested on: CAKI-1 renal
A498 renal = tested on: A498 renal
CCRF-CEM leukemia = tested on: CCRF-CEM leukemia
MOLT-4 leukemia = tested on: MOLT-4 leukemia

Measured: growth

CN(C)CC(=O)Nc1ccc2ncnc(Nc3ccc(Oc4cccc(C(F)(F)F)c4)c(Cl)c3)c2c1
inactive: SK-MEL-2 melanoma 92.1% | EKVX NSCLC 28.9% | SN12C renal 60% | TK-10 renal 46.9% | ACHN renal 23.1% | CAKI-1 renal 35.7% | A498 renal 12.1% | CCRF-CEM leukemia 48.3% | MOLT-4 leukemia 50.8%
active: UO-31 renal -3.49%

O=C(Cn1c(=O)sc2ccccc21)NNS(=O)(=O)c1ccccc1[N+](=O)[O-]
inactive: SK-MEL-2 melanoma 103% | EKVX NSCLC 98.5% | SN12C renal 109% | UO-31 renal 86.1% | TK-10 renal 104% | ACHN renal 101% | CAKI-1 renal 85.2% | A498 renal 110% | CCRF-CEM leukemia 102% | MOLT-4 leukemia 101%

O=C(Cn1c(-c2ccc([N+](=O)[O-])cc2)nc2ccccc21)NNC(=O)c1cccnc1
inactive: SK-MEL-2 melanoma 103% | EKVX NSCLC 73.2% | SN12C renal 78.9% | UO-31 renal 65.6% | TK-10 renal 126% | ACHN renal 84.4% | CAKI-1 renal 71.2% | A498 renal 65.1% | CCRF-CEM leukemia 75.6% | MOLT-4 leukemia 79.3%

CC[C@]12C=CCN3CC[C@@]4(c5cc(NC(=O)CCC(=O)OCc6cn(Cc7ccc(F)cc7)nn6)c(OC)cc5N(C)[C@H]4[C@@](O)(C(=O)OC)[C@@H]1OC(C)=O)[C@@H]32
inactive: SK-MEL-2 melanoma 109% | EKVX NSCLC 101% | SN12C renal 96.4% | UO-31 renal 85.8% | TK-10 renal 94% | ACHN renal 101% | CAKI-1 renal 89.7% | A498 renal 109% | CCRF-CEM leukemia 102% | MOLT-4 leukemia 104%

O=C(CCC(=O)N/N=C/c1ccccc1O)N/N=C/c1ccccc1O
inactive: SK-MEL-2 melanoma 69.7% | EKVX NSCLC 41.1% | SN12C renal 70.2% | UO-31 renal 17.4% | TK-10 renal 44% | ACHN renal 18.7% | CAKI-1 renal 27.7% | A498 renal 80% | CCRF-CEM leukemia 25% | MOLT-4 leukemia 18.1%

CCCCC[C@@H]1Cc2cc(O)c(C(=O)O)c3c2[C@H](C[C@]2(OC[C@@H](CC(=O)[C@@](C)(CC)C(=O)OC)[C@@H]2C)O3)O1
inactive: SK-MEL-2 melanoma 101% | EKVX NSCLC 113% | SN12C renal 92.4% | UO-31 renal 99.6% | TK-10 renal 109% | ACHN renal 97.5% | CAKI-1 renal 99.9% | A498 renal 122% | CCRF-CEM leukemia 116% | MOLT-4 leukemia 90.2%

COc1ccc(C(=O)Nc2ncc(Cc3ccc(F)cc3)s2)cc1
inactive: SK-MEL-2 melanoma 30.7% | EKVX NSCLC 38.4% | SN12C renal 25.1% | UO-31 renal 39.8% | TK-10 renal 63.7% | ACHN renal 28.3% | CAKI-1 renal 22.3% | CCRF-CEM leukemia 12.3% | MOLT-4 leukemia 14.8%
active: A498 renal -12.4%

COc1cccc(CNc2ncnc3c2ncn3C2OC(CO)C(O)C2O)c1O (stereo not given)
active: SK-MEL-2 melanoma -6.73% | SN12C renal -3.64% | UO-31 renal 7.67% | TK-10 renal 6.39% | ACHN renal -14.3% | CAKI-1 renal -2.16% | A498 renal -0.46% | CCRF-CEM leukemia -17.3% | MOLT-4 leukemia 0.14%
inactive: EKVX NSCLC 24.6%

CC(=O)Cc1nsc(NC(=O)c2cc(-c3cc(Cl)cc(Cl)c3)oc2C)n1
inactive: SK-MEL-2 melanoma 102% | EKVX NSCLC 97.3% | SN12C renal 98.8% | UO-31 renal 81% | TK-10 renal 130% | ACHN renal 105% | CAKI-1 renal 90.8% | A498 renal 103% | CCRF-CEM leukemia 103% | MOLT-4 leukemia 96.7%

O=C(Cc1ccccc1)Nc1nc(O)c(/C=C2\C(=O)C=Cc3ccccc32)s1
inactive: SK-MEL-2 melanoma 110% | EKVX NSCLC 95.6% | SN12C renal 101% | UO-31 renal 78.2% | TK-10 renal 150% | ACHN renal 101% | CAKI-1 renal 85.3% | A498 renal 66.8% | CCRF-CEM leukemia 114% | MOLT-4 leukemia 101%

CCN(CC)C(=S)SC(SC(=S)N(CC)CC)C(=O)c1nnn(-c2ccc([N+](=O)[O-])cc2)c1C
inactive: SK-MEL-2 melanoma 91.6% | EKVX NSCLC 97.2% | SN12C renal 96.4% | UO-31 renal 80.5% | TK-10 renal 107% | ACHN renal 98.7% | CAKI-1 renal 89.5% | A498 renal 67.3% | CCRF-CEM leukemia 68.3% | MOLT-4 leukemia 92.5%

CCCCCCCCn1ccc2cc(NC(=O)CN3CCN(c4nc(C)cc(Cl)n4)CC3)ccc21
inactive: SK-MEL-2 melanoma 122% | EKVX NSCLC 93.6% | SN12C renal 99.5% | UO-31 renal 58.9% | TK-10 renal 108% | ACHN renal 98.1% | CAKI-1 renal 87.2% | A498 renal 109%
active: CCRF-CEM leukemia -34.6% | MOLT-4 leukemia 4.97%

COc1ccc(C2c3sc4c(F)cccc4c3Oc3nc[nH]c(=O)c32)cc1 (stereo not given)
inactive: SK-MEL-2 melanoma 97.8% | EKVX NSCLC 71.2% | SN12C renal 77.8% | UO-31 renal 47.6% | TK-10 renal 110% | ACHN renal 72.7% | CAKI-1 renal 76.6% | A498 renal 95% | CCRF-CEM leukemia 85.3% | MOLT-4 leukemia 84.2%

COC(=O)c1n[nH]c2ccc3nc(-c4cn[nH]c4C(F)(F)F)c4c(c3c12)CCCC4
inactive: SK-MEL-2 melanoma 11.9% | EKVX NSCLC 64% | SN12C renal 47.7% | UO-31 renal 29% | TK-10 renal 19.4% | ACHN renal 39% | CAKI-1 renal 15.3% | CCRF-CEM leukemia 42.8% | MOLT-4 leukemia 50.4%
active: A498 renal 5.79%

O=c1oc2c(cnc3ccccc32)cc1-c1ccsc1
inactive: SK-MEL-2 melanoma 106% | EKVX NSCLC 95% | SN12C renal 95.1% | UO-31 renal 79.3% | TK-10 renal 123% | ACHN renal 93.9% | CAKI-1 renal 84.5% | A498 renal 107% | CCRF-CEM leukemia 94.6% | MOLT-4 leukemia 96%

CCOC(=O)c1cc(-c2ccc([N+](=O)[O-])cc2)n(-c2ccc(C(=O)O)c(O)c2)c1C
inactive: SK-MEL-2 melanoma 53.8% | EKVX NSCLC 55.3% | SN12C renal 72.7% | UO-31 renal 24.5% | TK-10 renal 101% | ACHN renal 68.7% | CAKI-1 renal 79.4% | A498 renal 76.4% | CCRF-CEM leukemia 50% | MOLT-4 leukemia 27.2%

CCOC(=O)c1c2c(n3ccc(C)cc13)C(=O)c1ccccc1C2=O
inactive: SK-MEL-2 melanoma 90.2% | EKVX NSCLC 91.2% | SN12C renal 95.8% | UO-31 renal 60.6% | TK-10 renal 103% | ACHN renal 96.4% | CAKI-1 renal 80.1% | A498 renal 83.8% | CCRF-CEM leukemia 99.9% | MOLT-4 leukemia 89.9%

CCOC(=O)c1cn2ncnc(Oc3ccc(NC(=O)NC4CCCCC4)c(Cl)c3)c2c1C
inactive: SK-MEL-2 melanoma 103% | EKVX NSCLC 74.3% | SN12C renal 72.8% | UO-31 renal 79% | TK-10 renal 111% | ACHN renal 61.5% | CAKI-1 renal 85% | A498 renal 76.5% | CCRF-CEM leukemia 69.8% | MOLT-4 leukemia 75.1%

O=C(CSc1nnc2n1S(=O)(=O)c1ccccc1N2c1ccccc1)Nc1nc2ccc(F)cc2s1
inactive: SK-MEL-2 melanoma 56.8% | EKVX NSCLC 103% | SN12C renal 118% | TK-10 renal 125% | ACHN renal 91.3% | CAKI-1 renal 85.3% | A498 renal 122% | CCRF-CEM leukemia 127% | MOLT-4 leukemia 86.8%
active: UO-31 renal -15.4%

COc1ccc(-c2csc(N(C(=O)N3CCN(c4cc5c(cc4F)c(=O)c(C(=O)O)cn5C4CC4)CC3)c3ccccc3)n2)cc1
active: SK-MEL-2 melanoma 0.424% | SN12C renal 6.41% | UO-31 renal 4.2% | ACHN renal -62.5% | CAKI-1 renal 6% | A498 renal 3.67%
inactive: EKVX NSCLC 15.8% | TK-10 renal 32.1% | CCRF-CEM leukemia 24.9% | MOLT-4 leukemia 16%

Oc1c(Cl)cc(Cl)c2ccc(Cn3cc(-c4ccc(C(F)(F)F)cc4)nn3)nc12
inactive: SK-MEL-2 melanoma 95.4% | EKVX NSCLC 81% | SN12C renal 76.9% | UO-31 renal 68.5% | TK-10 renal 97.3% | ACHN renal 36.7% | CAKI-1 renal 21% | A498 renal 83.7%
active: CCRF-CEM leukemia 6.1% | MOLT-4 leukemia -8.16%

C1=C(N2CCCC2)CCC1
inactive: SK-MEL-2 melanoma 112% | EKVX NSCLC 95.2% | SN12C renal 98.1% | UO-31 renal 73.5% | TK-10 renal 121% | ACHN renal 111% | CAKI-1 renal 79.1% | A498 renal 109% | CCRF-CEM leukemia 106% | MOLT-4 leukemia 96.6%

COc1ccc(-c2nc3c(c(-c4ccccc4)nn3-c3ccccc3)c(-c3ccc(N4CCN(C)CC4)cc3)c2C#N)cc1
inactive: SK-MEL-2 melanoma 106% | EKVX NSCLC 104% | SN12C renal 93.7% | UO-31 renal 76.2% | TK-10 renal 99% | ACHN renal 95.3% | CAKI-1 renal 90% | A498 renal 99.6% | CCRF-CEM leukemia 85.3% | MOLT-4 leukemia 69.4%

C=CCn1c(SCC(=O)NCc2cc(C)c(O)c(C)c2)nc2ccc(Cl)cc2c1=O
inactive: SK-MEL-2 melanoma 101% | EKVX NSCLC 111% | SN12C renal 107% | UO-31 renal 74.6% | TK-10 renal 113% | ACHN renal 98.9% | CAKI-1 renal 112% | A498 renal 106% | CCRF-CEM leukemia 86.3% | MOLT-4 leukemia 81.6%

Cc1ccc(-c2nc(N3CCNCC3)c3oc(-c4ccccc4)nc3n2)cc1
inactive: SK-MEL-2 melanoma 61.2% | EKVX NSCLC 101% | CAKI-1 renal 40.5% | A498 renal 95.7%
active: SN12C renal -84.3% | UO-31 renal -90.6% | TK-10 renal -98.6% | ACHN renal -99.8% | CCRF-CEM leukemia -76% | MOLT-4 leukemia -68.8%

CCCCOC(=O)OCc1cc(=O)c(O)co1
inactive: SK-MEL-2 melanoma 109% | EKVX NSCLC 99.7% | SN12C renal 99.2% | UO-31 renal 92.1% | TK-10 renal 94.5% | ACHN renal 97.7% | CAKI-1 renal 93.3% | A498 renal 110% | CCRF-CEM leukemia 109% | MOLT-4 leukemia 102%

Cn1cc(-c2nc(-c3c[nH]c4ccncc34)cs2)c2ccccc21
active: CCRF-CEM leukemia 0.202%
inactive: SK-MEL-2 melanoma 93.1% | EKVX NSCLC 49% | SN12C renal 77.5% | UO-31 renal 57.9% | TK-10 renal 88.3% | ACHN renal 24.7% | CAKI-1 renal 19.8% | A498 renal 85.3% | MOLT-4 leukemia 35.7%
